Activity calls are given as the source filed them.

In assay [1] the test system is PRMT1 (protein arginine N-methyltransferase 1). The assay is described as follows: PRMT1 binders on small-molecule microarrays, primary screen, biochemical, small-molecule microarray, 635 nm fluorescence (AID 1088).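 Note: binding of Prmt1 protein to compounds spotted on small-molecule microarray slides.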 Particulars: small-molecule microarray binding, higher = more signal.
A short description of assay [2]: yeast growth modulation, basal conditions, primary screen, YJM789 clinical isolate, OD600, 24 h (AID 1089).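 Note: growth of clinical yeast isolate S. cerevisiae YJM 789 seeded 1000 cells per well; test concentration not given here.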 Particulars: S. cerevisiae YJM789 growth, higher = more signal, called active from +8 up or from −8 down.
Assay [3] can be described thus: fission yeast growth modulation, primary screen, strain 972, OD600, 24 h, no modulator (AID 1090).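 Note: basal condition with compound alone and no growth modifier present; test concentration not given here.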 The conditions noted are these: S. pombe 972 growth, higher = more signal, called active from +8 up or from −8 down.
A short description of assay [4]: S. cerevisiae growth modulation with rapamycin, primary screen, strain BY4716, OD600, 96 h (AID 1091). Note: test concentration not given here. Particulars: higher = more signal, called active from +8 up or from −8 down.
The target of assay [5] is Torsin-1A-interacting protein 2 (Homo sapiens) (UniProt Q8NFQ8). Nature of the assay: LULL1 binders on small-molecule microarray, primary screen, cell lysate, human LULL1 lysate, 635/667 nm fluorescence (AID 1092).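 Note: probe is lysate of COS7 cells overexpressing human LULL1; score merges per-feature 667 nm fluorescence with signal-to-noise.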 The conditions noted are these: hLULL1 lysate binding, 635 nm fluorescence, higher = more signal.
Torsin-1A-interacting protein 2 (Homo sapiens), sequence (Q8NFQ8 whole entry, looked up): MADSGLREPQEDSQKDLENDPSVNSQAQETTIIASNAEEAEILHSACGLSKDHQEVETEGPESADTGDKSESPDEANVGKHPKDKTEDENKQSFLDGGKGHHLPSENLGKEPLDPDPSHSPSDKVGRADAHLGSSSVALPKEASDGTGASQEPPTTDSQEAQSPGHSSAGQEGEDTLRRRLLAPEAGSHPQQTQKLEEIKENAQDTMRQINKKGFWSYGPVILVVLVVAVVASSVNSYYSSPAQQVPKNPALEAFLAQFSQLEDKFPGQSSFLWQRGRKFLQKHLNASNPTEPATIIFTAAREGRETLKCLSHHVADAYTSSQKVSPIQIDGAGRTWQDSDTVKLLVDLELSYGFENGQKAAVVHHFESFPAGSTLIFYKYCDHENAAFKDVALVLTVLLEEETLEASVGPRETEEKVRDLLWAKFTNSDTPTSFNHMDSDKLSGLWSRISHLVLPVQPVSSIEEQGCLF
Assay [6] in a line: E. coli growth modulation, two-sided OD650, primary screen, E. coli filamentation project, strain DRC41, 24 h (AID 1093).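 Note: MC1000 strain lacking acrAB efflux and sulA so SOS filamentation is blocked; test concentration not given here.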 The conditions noted are these: OD650, 24 h, higher = more signal, called active from +8 up or from −8 down.
A short description of assay [7]: small-molecule microarray binders of probe aLefty2, primary screen, biochemical, biotinylated probe, 635/667 nm fluorescence (AID 1094).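 Note: score merges spot fluorescence near 667 nm with spot signal-to-noise ratio.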 Particulars: higher = more signal.
For assay [8], the system named is Noggin (protein binding on small-molecule microarray). Nature of the assay: Noggin binders on small-molecule microarray, primary screen, biochemical, 635/667 nm fluorescence (AID 1095).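 Note: score merges 667 nm feature fluorescence with signal to noise over triplicate slides.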 The conditions noted are these: 635 nm fluorescence, higher = more signal.
For assay [9], the target named is Neurogenic locus notch homolog protein 3 (Homo sapiens) (UniProt Q9UM47). Nature of the assay: NOTCH3 binders on small-molecule microarray, primary screen, biochemical, 635/667 nm fluorescence (AID 1096). The conditions noted are these: NOTCH3 binding, 635 nm fluorescence, higher = more signal.
Neurogenic locus notch homolog protein 3 (Homo sapiens), sequence (Q9UM47 whole entry, looked up): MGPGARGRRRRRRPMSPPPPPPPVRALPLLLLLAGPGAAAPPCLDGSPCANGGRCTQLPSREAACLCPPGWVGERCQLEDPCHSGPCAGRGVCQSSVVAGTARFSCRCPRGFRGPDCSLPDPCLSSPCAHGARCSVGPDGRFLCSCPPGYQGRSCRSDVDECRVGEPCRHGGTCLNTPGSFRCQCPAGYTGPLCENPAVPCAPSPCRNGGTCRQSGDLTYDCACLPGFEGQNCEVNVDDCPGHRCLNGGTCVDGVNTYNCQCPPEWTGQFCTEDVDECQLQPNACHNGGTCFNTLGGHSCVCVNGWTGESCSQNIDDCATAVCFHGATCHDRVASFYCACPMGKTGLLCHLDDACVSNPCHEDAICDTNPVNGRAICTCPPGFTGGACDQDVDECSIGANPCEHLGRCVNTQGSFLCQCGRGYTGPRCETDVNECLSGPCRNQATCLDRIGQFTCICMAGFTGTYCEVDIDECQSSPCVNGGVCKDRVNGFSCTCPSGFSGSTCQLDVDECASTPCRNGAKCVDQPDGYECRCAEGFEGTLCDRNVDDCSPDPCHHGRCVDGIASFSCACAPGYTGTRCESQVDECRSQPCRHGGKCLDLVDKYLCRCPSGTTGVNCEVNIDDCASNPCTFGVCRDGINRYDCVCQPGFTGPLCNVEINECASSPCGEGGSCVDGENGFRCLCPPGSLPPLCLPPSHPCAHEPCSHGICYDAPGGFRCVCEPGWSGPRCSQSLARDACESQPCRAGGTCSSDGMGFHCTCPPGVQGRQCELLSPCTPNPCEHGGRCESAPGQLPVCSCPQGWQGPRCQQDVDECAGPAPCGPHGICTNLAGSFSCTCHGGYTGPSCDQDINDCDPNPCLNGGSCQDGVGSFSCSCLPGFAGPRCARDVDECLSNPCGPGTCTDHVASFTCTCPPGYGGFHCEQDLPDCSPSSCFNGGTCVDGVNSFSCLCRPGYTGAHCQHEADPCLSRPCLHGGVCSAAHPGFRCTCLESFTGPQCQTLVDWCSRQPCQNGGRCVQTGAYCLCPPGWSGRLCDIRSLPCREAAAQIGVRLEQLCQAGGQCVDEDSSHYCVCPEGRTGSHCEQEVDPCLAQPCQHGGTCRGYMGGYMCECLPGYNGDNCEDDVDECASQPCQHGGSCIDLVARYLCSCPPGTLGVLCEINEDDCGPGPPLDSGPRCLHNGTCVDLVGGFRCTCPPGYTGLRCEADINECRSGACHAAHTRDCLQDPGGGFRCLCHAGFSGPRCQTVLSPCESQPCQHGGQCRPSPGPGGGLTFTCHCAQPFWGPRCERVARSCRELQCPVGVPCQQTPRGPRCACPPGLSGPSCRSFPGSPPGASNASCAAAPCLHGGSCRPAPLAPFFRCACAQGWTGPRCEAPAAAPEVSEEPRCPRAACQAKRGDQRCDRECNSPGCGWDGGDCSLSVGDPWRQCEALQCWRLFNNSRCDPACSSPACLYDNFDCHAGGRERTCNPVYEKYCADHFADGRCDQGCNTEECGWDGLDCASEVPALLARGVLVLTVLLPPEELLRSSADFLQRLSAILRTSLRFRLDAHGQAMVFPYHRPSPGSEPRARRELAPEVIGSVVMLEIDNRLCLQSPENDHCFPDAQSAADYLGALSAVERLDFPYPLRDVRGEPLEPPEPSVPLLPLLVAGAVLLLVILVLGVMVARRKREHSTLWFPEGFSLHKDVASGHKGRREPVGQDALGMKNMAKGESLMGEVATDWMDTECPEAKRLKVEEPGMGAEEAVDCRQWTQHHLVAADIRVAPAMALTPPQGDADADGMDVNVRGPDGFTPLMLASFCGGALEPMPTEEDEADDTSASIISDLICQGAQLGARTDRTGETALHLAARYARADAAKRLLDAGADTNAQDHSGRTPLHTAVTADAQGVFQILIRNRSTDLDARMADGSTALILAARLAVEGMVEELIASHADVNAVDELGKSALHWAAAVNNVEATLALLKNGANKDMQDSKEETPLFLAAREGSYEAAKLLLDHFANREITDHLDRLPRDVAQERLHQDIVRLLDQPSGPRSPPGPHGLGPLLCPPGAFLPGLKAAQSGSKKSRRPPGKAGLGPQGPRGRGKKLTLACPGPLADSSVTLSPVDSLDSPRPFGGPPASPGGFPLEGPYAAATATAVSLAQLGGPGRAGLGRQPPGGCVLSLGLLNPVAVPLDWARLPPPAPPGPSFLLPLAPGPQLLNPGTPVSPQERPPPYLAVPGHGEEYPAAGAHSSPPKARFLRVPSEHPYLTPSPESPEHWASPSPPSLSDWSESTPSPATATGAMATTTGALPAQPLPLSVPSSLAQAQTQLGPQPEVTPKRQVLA
The nature of assay [10]: small-molecule microarray binders of probe aEGFR, primary screen, biochemical, biotinylated probe, 635/667 nm fluorescence (AID 1097).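 Note: probe is a biotinylated anti-EGFR antibody binding compounds printed on slides; score combines fluorescence near 667 nm and signal to noise of each spot.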 Particulars: higher = more signal.
Assay [11] concerns Plasmodium falciparum Sir2 (PF13_0152, Sir2A). Nature of the assay: pfSir2 binders on small-molecule microarrays, primary screen, biochemical, small-molecule microarray, 635 nm fluorescence (AID 1098).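 Note: score merges spot fluorescence intensity with its signal-to-noise ratio.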 The conditions noted are these: small-molecule microarray binding, fluorescence 635 nm; higher = more signal.
A short description of assay [12]: small-molecule microarray binders of probe aDKK1, primary screen, biochemical, biotinylated probe, 635/667 nm fluorescence (AID 1099).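 Note: score merges 667nm spot fluorescence with signal to noise across triplicate slides; reference of the scale not given here.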 The conditions noted are these: higher = more signal.
Assay [13] can be described thus: small-molecule microarray binders of probe aCHRDL2, primary screen, biochemical, biotinylated probe, 635/667 nm fluorescence (AID 1100). Particulars: higher = more signal.
A short description of assay [14]: splicing luciferase reporter signal modulators, primary screen, spliceosome inhibition project, cell-based, HEK293, splice +/- reporter (AID 1101).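 Note: HEK293 cells carrying a splicing-competent luciferase reporter gene; test concentration not given here.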 Particulars: luminescence, 24 h, higher = more signal, called active from +8 up or from −8 down.
In assay [15] the target is Fibroblast growth factor 10 (Homo sapiens) (UniProt O15520). Nature of the assay: FGF10 binders on small-molecule microarrays, primary screen, biochemical, small-molecule microarray, 635 nm fluorescence (AID 1102). Particulars: FGF10 binding, fluorescence 635 nm, higher = more signal.
Fibroblast growth factor 10 (Homo sapiens), sequence (O15520 whole entry, looked up): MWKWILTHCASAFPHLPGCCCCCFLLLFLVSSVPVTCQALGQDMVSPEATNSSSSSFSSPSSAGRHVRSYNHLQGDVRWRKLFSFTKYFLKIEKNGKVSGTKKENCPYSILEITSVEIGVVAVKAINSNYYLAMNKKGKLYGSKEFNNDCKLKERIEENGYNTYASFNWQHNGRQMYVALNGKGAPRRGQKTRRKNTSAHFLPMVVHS
Assay [16] has as its system glycogen synthase kinase-3 (GSK3A per assay name; protocol says GSK3B). Nature of the assay: GSK3 binders on small-molecule microarrays, primary screen, biochemical, small-molecule microarray, 635 nm fluorescence, GSK3A (AID 1103). Note: the record names both GSK3A and GSK3B. Particulars: small-molecule microarray binding, fluorescence 635 nm; higher = more signal.
Assay [17] concerns the target Epidermal growth factor receptor (Homo sapiens) (UniProt P00533). Nature of the assay: EGFR binders on small-molecule microarrays, primary screen, biochemical, small-molecule microarray, 635 nm fluorescence (AID 1104).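 Note: score merges 667 nm emission intensity with spot signal to noise over triplicate slides.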 Particulars: EGFR binding, higher = more signal.
The target of assay [18] is Follistatin-related protein 3 (Homo sapiens) (UniProt O95633). Nature of the assay: FSTL3 binders on small-molecule microarrays, primary screen, biochemical, small-molecule microarray, 635 nm fluorescence (AID 1105).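 Note: score merges emission near 667 nm and signal to noise per printed spot across three slides.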 The conditions noted are these: FSTL3 binding, higher = more signal.
Follistatin-related protein 3 (Homo sapiens), sequence (O95633 whole entry, looked up): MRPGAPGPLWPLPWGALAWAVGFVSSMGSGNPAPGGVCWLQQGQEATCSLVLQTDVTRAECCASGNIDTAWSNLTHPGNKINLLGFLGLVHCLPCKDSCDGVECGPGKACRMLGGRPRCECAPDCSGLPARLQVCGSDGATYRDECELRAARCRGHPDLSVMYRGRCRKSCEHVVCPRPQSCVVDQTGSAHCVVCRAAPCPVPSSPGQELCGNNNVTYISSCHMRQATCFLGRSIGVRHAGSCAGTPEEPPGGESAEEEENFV
For assay [19], the target named is Dickkopf-related protein 1 (Homo sapiens) (UniProt O94907). The assay is described as follows: DKK1 binders on small-molecule microarrays, primary screen, biochemical, small-molecule microarray, 635 nm fluorescence scan (AID 1106).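 Note: score merges emission near 667 nm with signal to noise over three replicate slides.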 The conditions noted are these: DKK1 binding, higher = more signal.
Dickkopf-related protein 1 (Homo sapiens), sequence (O94907 whole entry, looked up): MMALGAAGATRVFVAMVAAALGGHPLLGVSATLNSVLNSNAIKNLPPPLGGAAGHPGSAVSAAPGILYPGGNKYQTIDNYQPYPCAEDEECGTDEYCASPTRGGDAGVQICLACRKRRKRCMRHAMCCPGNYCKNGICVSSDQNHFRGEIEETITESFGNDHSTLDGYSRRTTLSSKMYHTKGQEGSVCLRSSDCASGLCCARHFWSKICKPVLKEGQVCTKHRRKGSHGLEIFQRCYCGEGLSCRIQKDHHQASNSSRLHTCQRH
Assay [20] concerns Inhibin beta A chain (activin A). Nature of the assay: INHBA (activin A) binders on microarrays, primary screen, biochemical, small-molecule microarray, 635 nm fluorescence scan (AID 1107).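 Note: mouse activin A protein probed at 4.33 µg/mL on printed slides; score merges bound-protein fluorescence near 667 nm with spot signal-to-noise.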 The conditions noted are these: small-molecule microarray binding, higher = more signal.

Epidermal growth factor receptor (Homo sapiens), sequence (P00533 whole entry, looked up): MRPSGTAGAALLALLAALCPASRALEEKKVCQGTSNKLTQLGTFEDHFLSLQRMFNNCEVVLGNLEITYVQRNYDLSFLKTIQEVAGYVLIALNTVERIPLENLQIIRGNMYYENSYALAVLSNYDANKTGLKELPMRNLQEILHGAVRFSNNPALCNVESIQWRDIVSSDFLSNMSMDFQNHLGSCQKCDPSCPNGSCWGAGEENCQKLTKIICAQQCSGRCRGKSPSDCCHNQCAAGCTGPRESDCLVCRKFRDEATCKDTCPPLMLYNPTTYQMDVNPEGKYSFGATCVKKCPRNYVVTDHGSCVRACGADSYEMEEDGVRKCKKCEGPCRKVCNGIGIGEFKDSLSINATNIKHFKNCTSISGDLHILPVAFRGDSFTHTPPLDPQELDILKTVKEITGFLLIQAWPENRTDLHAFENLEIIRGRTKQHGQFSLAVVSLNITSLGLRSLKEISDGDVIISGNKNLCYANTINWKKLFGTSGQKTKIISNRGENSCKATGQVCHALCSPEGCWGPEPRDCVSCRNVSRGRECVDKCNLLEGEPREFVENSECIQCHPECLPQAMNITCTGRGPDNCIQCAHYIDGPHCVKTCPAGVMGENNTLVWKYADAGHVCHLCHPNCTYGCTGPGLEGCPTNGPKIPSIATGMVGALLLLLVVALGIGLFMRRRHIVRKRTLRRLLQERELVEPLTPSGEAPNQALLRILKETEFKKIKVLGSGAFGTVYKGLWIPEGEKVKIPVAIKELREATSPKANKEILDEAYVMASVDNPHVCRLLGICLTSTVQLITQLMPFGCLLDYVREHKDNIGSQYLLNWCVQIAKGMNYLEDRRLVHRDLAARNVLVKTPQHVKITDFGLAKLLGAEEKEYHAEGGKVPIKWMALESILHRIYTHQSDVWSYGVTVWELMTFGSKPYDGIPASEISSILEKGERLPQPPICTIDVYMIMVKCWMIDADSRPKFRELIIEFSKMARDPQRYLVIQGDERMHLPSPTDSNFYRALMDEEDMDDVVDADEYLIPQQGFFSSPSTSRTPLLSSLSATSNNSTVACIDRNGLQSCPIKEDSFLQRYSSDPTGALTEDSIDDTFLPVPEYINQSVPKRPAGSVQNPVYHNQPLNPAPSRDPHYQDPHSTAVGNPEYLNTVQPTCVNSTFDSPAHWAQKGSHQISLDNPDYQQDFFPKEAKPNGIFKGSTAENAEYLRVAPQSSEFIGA

As to `COc1ccc(CCNC(=O)[C@@]2(C)c3ccccc3C(=O)N(Cc3ccccc3)[C@H]2c2ccc(CO)cc2)cc1`, the composite z-score was 1.53 in assay [1]; 3.05 in [5]; 0.166 in [7]; 1.33 in assay [8]; 1.07 in [9]; 0.0192 in [10]. Further, the composite z-score worked out at 1.49 in assay [11]; 0.28 in assay [12]; 0.376 in [13]; 1.26 in assay [15]; 0.707 in assay [16]; 0.433 in [17]. Also, the composite z-score in [18] was found to be 1.43; in [19] it was 0.548; in assay [20], 0.684. For the same compound, the z-score was -1.25 (inactive) in [2]; -1.1 (inactive) in assay [3]; -0.648 (inactive) in assay [4]; -0.0282 (inactive) in assay [6]; -0.278 (inactive) in assay [14].
Regarding `C=C(CCCC)/C(=C/C[C@@H](OC(=O)c1ccncc1)c1ccc(CO)o1)c1cc(C(=O)OC)ccc1OC`, the composite z-score in [1] is 1.45; in [5], 2.3; in assay [7], -0.101; in [8] it was 0.752; in [9], 1.07; in [10], 0.107. The composite z-score in [11] is 1.5; in assay [12] it was 0.0296; in assay [13], -0.363; in [15], 0.833; in [16] it was 1.31; in assay [17], 0.669. The composite z-score in assay [18] was 1.03; in assay [19] it was 0.744; in assay [20], 0.775. Also, the z-score in assay [2] is -0.169 (inactive); in [3] it was -1.75 (inactive); in assay [4] it was -0.331 (inactive); in [6], 0.635 (inactive); in assay [14], 0.674 (inactive).
On to `O=C1O[C@@H](c2ccccc2)[C@@H](c2ccccc2)N2[C@@H](c3ccc(O)cc3)[C@]3(C(=O)Nc4ccccc43)[C@@H](C(=O)N3CCCCCCC3)[C@H]12`, for which the composite z-score is 1.54 in assay [1]; 4.32 in [5]; 1.54 in assay [7]; 0.589 in assay [8]; 0.896 in assay [9]; 1.13 in [10]. The composite z-score in assay [11] came out at 2.02; in assay [12], 2.5; in assay [13], 1.53; in [15] it was 1.03; in [16], 1.32; in assay [17], 1.27. The composite z-score stood at 1.58 in assay [18], 1.56 in assay [19] and 1.98 in [20]. The z-score was 0.964 (inactive) in [2]; 0.295 (inactive) in assay [3]; 1.9 (inactive) in assay [4]; 0.271 (inactive) in [6]; -1.29 (inactive) in assay [14].
For `Cc1ccc(S(=O)(=O)N2CC(C(=O)O)=CCC2c2ccccc2)cc1` (stereo not given), the composite z-score in assay [1] was 0.461; in [5] it was 2.89; in assay [7], 0.431; in assay [8], -1.22; in assay [9], -0.231; in assay [10], 0.254. Further, the composite z-score in [11] was 1.11; in [12] it was 0.133; in assay [13] it was 0.696; in assay [15], -0.265; in [16] it was -0.5; in [17], -0.638. The composite z-score in [18] is -0.95; in [19], -1.6; in assay [20] it was -0.538. Also, the z-score is -0.224 (inactive) in [2]; 1.29 (inactive) in assay [3]; -0.0893 (inactive) in [4]; -1.11 (inactive) in [6]; 0.566 (inactive) in [14].
On to `COc1ccc(C(=O)Nc2cccc(CN3C(=O)[C@@]4(O[C@@H](CCn5cc([C@H](O)c6ccccc6)nn5)[C@H]([Si](C)(C)c5ccc(OC)cc5)[C@H]4C)c4ccccc43)c2)cc1`, for which the composite z-score in [1] was 0.677; in [5] it was 1.11; in [7], 0.0123; in [8] it was 1.58; in [9], 0.806; in [10], -0.0947. Further, the composite z-score in [11] was 1.19; in assay [12], 0.142; in assay [13] it was 0.634; in assay [15], 1.21; in assay [16], 0.175; in [17], -0.219. Further, the composite z-score was determined as 0.206 in [18], 0.249 in assay [19] and 1.16 in assay [20]. Further, the z-score in [2] was -0.384 (inactive); in assay [3], -1.17 (inactive); in assay [4], 0.0585 (inactive); in [6] it was -0.594 (inactive); in assay [14], -1.46 (inactive).
With `CN(C)CCCCCCNC(=O)[C@@H]1C[C@@H]2C(=O)N[C@@H](Cc3ccccc3)C(=O)N2[C@@H]1c1cccc(OCCO)c1`, the composite z-score in [1] was 1.55; in assay [5], 2.67; in assay [7] it was 0.0498; in assay [8], 1.05; in assay [9], 1.13; in assay [10] it was -0.0492. Moreover, the composite z-score in [11] is 1.12; in assay [12], 0.182; in [13], 0.635; in [15], 0.393; in assay [16], 1.31; in assay [17], 0.464. Also, the composite z-score in assay [18] is 0.721; in assay [19] it was 0.872; in [20], 0.728. Besides, the z-score in assay [2] is -1.49 (inactive); in assay [3], -1.07 (inactive); in [4] it was -0.567 (inactive); in [6], 0.698 (inactive); in [14] it was -0.326 (inactive).
Regarding `COc1ccc([Si](C)(C)[C@@H]2[C@@H](CC(=O)N3Cc4ccccc4C[C@H]3CO)O[C@]3(C(=O)N(Cc4cccc(N5C(=O)COc6ccccc65)c4)c4ccccc43)[C@H]2C)cc1`, the composite z-score in assay [1] is 1.49; in [5] it was 1.25; in assay [7], -0.15; in assay [8], 0.812; in [9], 1.14; in assay [10], -0.0981. Moreover, the composite z-score was 0.321 in assay [11]; 0.542 in [12]; -0.602 in assay [13]; 0.904 in assay [15]; 0.901 in assay [16]; 0.925 in assay [17]. Also, the composite z-score stood at 1.13 in [18], 1.01 in [19] and 0.729 in assay [20]. The z-score is -1.38 (inactive) in assay [2]; 0.553 (inactive) in assay [3]; 3.67 (inactive) in assay [4]; 2.33 (inactive) in assay [6]; -1.82 (inactive) in assay [14].
With `CCN(CC)c1ccc(N2CC=CC34O[C@@H]5/C=C\CCCOC(=O)C5[C@H]3C(=O)N(CCCO)[C@@H]4C2=O)cc1` (stereo not given in full), the composite z-score in assay [1] is 1.42; in assay [5], 3.65; in assay [7], -0.158; in [8] it was -1.03; in assay [9] it was -0.21; in assay [10], -0.287. The composite z-score in assay [11] was 1.47; in assay [12], -0.136; in [13] it was 0.808; in [15] it was -1.04; in assay [16], -0.422; in assay [17] it was -1.48. Also, the composite z-score was -0.88 in assay [18], -1.75 in assay [19] and -0.222 in assay [20]. In addition, the z-score was -1.14 (inactive) in assay [2]; -0.249 (inactive) in assay [3]; -0.511 (inactive) in [4]; -0.204 (inactive) in assay [6]; 0.821 (inactive) in assay [14].
For `C=CCN1C(=O)[C@]2(COC(c3ccc(OCCCO)cc3)=N2)Cc2ccccc21`, the composite z-score in assay [1] was 1.36; in [5], 3.21; in assay [7], 0.0914; in [8] it was 0.044; in assay [9], 0.801; in assay [10], -0.163. In addition, the composite z-score in assay [11] amounted to 1.31; in [12], 0.16; in [13] it was 0.946; in [15], 0.261; in [16] it was 0.678; in [17], 0.145. Besides, the composite z-score in [18] is 0.232; in assay [19] it was -0.169; in [20], 1.13. The z-score in assay [2] is -2.32 (inactive); in assay [3], -5.3 (inactive); in assay [4], -1.78 (inactive); in [6], 1.09 (inactive); in assay [14] it was -0.556 (inactive).

For the origin of these results see PubChem BioAssay.
